Experiments:
[1] = tested on: HT29 RNF43 G659fs (RNF43 659mut, CRISPR-edited); assay: cell viability activity relative to DMSO (negative = inhibition); higher = more viable cells (less growth inhibition); settings: 5 µM; 96 h
Method: (§1)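 Broad Repurposing Library primary screen at a single dose of 5 uM. HT29 sg-Ctrl and HT29 RNF43 G659fs CRISPR-edited isogenic cells were seeded at 2500 cells/well in 384-well plates in duplicate and treated for 96 h. Viability was read by CellTiter-Glo and reported as % activity relative to DMSO, with MG132 as the positive control (negative = growth inhibition).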

[2] = tested on: HT29 sg-Ctrl (RNF43 wildtype); assay: as above; settings: 5 µM; 96 h
Method: as §1

Row | Compound | cell viability activity [1] | cell viability activity [2]
1 | OCc1ccc(-c2ccc(-c3ccc(CO)s3)o2)s1 | -51.5% | -42.8%
2 | CC(=O)OC1CC2CCC1(C)C2(C)C (stereo unspecified) | -28.1% | -26.5%
3 | CC(=O)N1CCN(CCOc2ccc(C3CCN(C4=Nn5c(nnc5C(F)(F)F)CC4)CC3)cc2)CC1 | -32.3% | -33.7%
4 | O=C(/C=C/c1ccc(CN(CCO)CCc2c[nH]c3ccccc23)cc1)NO | -95.4% | -92.2%
5 | CC(C)C[C@H](NC(=O)[C@@H](NC(=O)c1cccc(-c2ccccc2)n1)[C@@H](C)O)B(O)O | -95.1% | -95.4%
6 | COC(=O)Nc1ccc(-c2nc(N3CCOCC3)c3cnn(C4CCN(C(=O)OC)CC4)c3n2)cc1 | -50% | -38%
7 | CO[C@H]1C(=O)[C@]2(C)[C@@H](OC)C[C@H]3OC[C@@]3(OC(C)=O)[C@H]2[C@H](OC(=O)c2ccccc2)[C@]2(O)C[C@H](OC(=O)[C@H](O)[C@@H](NC(=O)OC(C)(C)C)c3ccccc3)C(C)=C1C2(C)C | -45% | -50.5%
8 | CN(C)CCN1C(=O)c2cccc3cc(N)cc(c23)C1=O | -53.7% | -47.7%
9 | CCCCCCCCCCCCCCCC[N+](C)(C)Cc1ccccc1 | -46.6% | -34.3%
10 | Cc1cc(-c2cc(O)ccc2Cl)cc2nnc(Nc3ccc(OCCN4CCCC4)cc3)nc12 | -41.1% | -76.9%
11 | CC(C)c1cc(-c2n[nH]c(=O)n2-c2ccc3c(ccn3C)c2)c(O)cc1O | -87.1% | -81.7%
12 | O=C(c1ccc(-c2ccc(Cl)cc2)o1)N(Cc1ccccn1)c1ccc(N2CCNCC2)cc1 | -45.7% | -21.3%
13 | C[C@H](Nc1cc(-c2cnn(C)c2)cc(Nc2cnccn2)n1)c1ccc(F)cc1 | -46.9% | -43%

— the supplement of paper PMC9177965
